Reference: PubChem BioAssay (NCI)
This is part of a sample that, as a whole, favours compounds with a hit. Of some 79,000 tested, about 15% had one in any assay. Active and inactive are the calls of the source. Cut-off read from the data, not from the text of the source: active = growth inhibition above about 70%; inactive = the rest. Where a SMILES comes first, the peptide text is derived from it. The star is where a group is joined. Trt = c1ccc(C(c2ccccc2)(c2ccccc2)*)cc1; OtBu = CC(C)(C)O*

test: NCI Yeast Anticancer Drug Screen. Data for the mec2-1 strain (AID 157); conditions: S. cerevisiae mec2-1 strain, at 5.0 µM (retest, dose inferred, filed as 0.5), hits give high values
Summary of the method: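 Compounds were applied to mec2-1 yeast cells. Their growth was then compared with that of vehicle-treated cultures to give growth inhibition.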

Structure (SMILES) | growth inhibition
CCOC(=O)C(=N\Nc1cccc(C)c1C)/C(C)=N\NC(N)=S | 9% (inactive)
CCN(CC)CCNc1ccc(C)c2oc3ccc(O)cc3c(=O)c12 | 27% (inactive)
O=C1C(C=NC(=S)c2ccccc2)=C(O)c2ccccc21 | 23% (inactive)
CCOC(=O)Cc1csc(/N=C\c2c(O)c3ccccc3oc2=O)n1 | 16% (inactive)
CC(C)(CCCCC(C)(C)NCC1COc2ccccc2O1)NCC1COc2ccccc2O1 (stereo not drawn) | -8% (inactive)
O=C1OC(c2ccc(O)cc2)=C(c2ccccc2)C1c1ccccc1 (stereo not drawn) | -7% (inactive)
O=C(c1ccccc1)C(Br)CCCC(Br)C(=O)c1ccccc1 (stereo not drawn) | 16% (inactive)
CCC(c1ccc(O)cc1)C(O)(CC)c1ccc(O)cc1 (stereo not drawn) | -10% (inactive)
Cn1cnc2[nH]c(Cl)nc(=S)c21 | 3% (inactive)
O=C(NCCN1CCCC1)c1cn2c(ccc3sc4ccccc4c(=O)c32)n1 | 21% (inactive)
CC(C)(C)OC(=O)CNC(=O)C(Cc1ccccc1)NC(=O)C(N)CSC(c1ccccc1)(c1ccccc1)c1ccccc1 (stereo not drawn) (H-Cys(Trt)-Phe-Gly-OtBu; configuration not given here) | -5% (inactive)
C/C(=N/NC(N)=S)C(CN(C)C)C(C1=C(O)c2ccccc2OC1)c1ccccc1 (stereo not drawn) | 2% (inactive)
O=C(CC(=O)c1ccccc1)CC(=O)c1ccccc1Br | -1% (inactive)
O=C1OC2(c3ccccc31)c1cc(I)c(O)c(I)c1Oc1c2cc(I)c(O)c1I | 61% (inactive)
Nc1cc(Cl)c2c(c1)Cc1ccccc1-2 | 2% (inactive)
C1=Cc2ccccc2/C1=C/c1ccccc1 | -32% (inactive)
Cc1ccc(C2=CC(=O)/C(=C\C(=O)c3ccc(Cl)cc3)O2)cc1 | 28% (inactive)
CC1(c2ccc(S(=O)(=O)c3ccccc3)cc2)OC(=O)C=CC1=O (stereo not drawn) | 92% (active)
CCCc1cc(-c2ccc(O)c(CCC)c2)ccc1O | 98% (active)
CCOC(=O)N1c2ccc3ccccc3c2C=CC1C#N (stereo not drawn) | -12% (inactive)

Structure (SMILES) | growth inhibition
N#CNc1nc(N)c(-c2ccc(Cl)cc2)c(C(=O)Nc2ccc(Cl)c(Cl)c2)n1 | -3% (inactive)
O=c1c(Cl)c(Cl)oc(Cl)c1Cl | 30% (inactive)
O=c1nc(-c2ccccc2)cc(-c2ccccc2O)[nH]1 | -1% (inactive)
O=C(Cc1nc2ccccc2s1)C(=O)Nc1ccc(Cl)cc1 | -1% (inactive)
c1ccc(OCC2c3ccccc3Nc3ccccc32)cc1 | 99% (active)
CCN(C(=O)C(F)(F)F)c1ccc2c(c1)C(=O)c1ccccc1-2 | 1% (inactive)
Cc1cc2oc3c(ccc(=O)n3C)c(=O)c2c(C)c1Cl | 10% (inactive)
O=C(CC(O)(C(F)(F)F)C(F)(F)F)C(c1ccccc1)C(O)(C(F)(F)F)C(F)(F)F (stereo not drawn) | 13% (inactive)
O=S(=O)(Sc1ccccc1)C(c1ccccc1)c1ccccc1 | 2% (inactive)
COc1ccc2c3c(ccc2c1)NC(C(=O)O)CC3 (stereo not drawn) | -11% (inactive)
N#CSc1ccc2nc(NCO)sc2c1 | 7% (inactive)
CC(CN(C)C)C(=O)c1cn(C)c2ccccc12 (stereo not drawn) | 5% (inactive)
Cc1cc(Cl)nc2ccc(Cc3ccc4nc(Cl)cc(C)c4c3)cc12 | 15% (inactive)
COc1ccc2c(c1)CN([C@@H](C)[C@H]1CC[C@H]3[C@@H]4CC[C@H]5C[C@@H](O)CC[C@]5(C)[C@H]4CC[C@]13C)CO2 | 59% (inactive)
FC(F)(F)c1nc(Cl)nc2nc[nH]c12 | -7% (inactive)
CC(C)C1COC(c2ccc3ccccc3c2-c2c(O[Si](C)(C)C(C)(C)C)ccc3ccccc23)=N1 (stereo not drawn) | 14% (inactive)
COc1cc2c(c(C3C(=O)N(C)c4ccc(Br)cc43)c1OC)OCO2 (stereo not drawn) | 2% (inactive)
c1ccc2c3[nH]c(c2c1)=Nc1ccc(cc1)-c1nc2ccc(cc2o1)N=c1[nH]c(c2ccccc12)=Nc1ccc2nc(oc2c1)-c1ccc(cc1)N=3 | 18% (inactive)
c1ccc2nc3ccccc3nc2c1 | -3% (inactive)

same assay, conditions: S. cerevisiae mec2-1 strain, at 50.0 µM (retest, dose inferred, filed as 5.0), hits give high values

Structure (SMILES) | growth inhibition
CCOC(=O)C(=N\Nc1cccc(C)c1C)/C(C)=N\NC(N)=S | 56% (inactive)
CCN(CC)CCNc1ccc(C)c2oc3ccc(O)cc3c(=O)c12 | 29% (inactive)
O=C1C(C=NC(=S)c2ccccc2)=C(O)c2ccccc21 | 68% (inactive)
CCOC(=O)Cc1csc(/N=C\c2c(O)c3ccccc3oc2=O)n1 | 25% (inactive)
CC(C)(CCCCC(C)(C)NCC1COc2ccccc2O1)NCC1COc2ccccc2O1 (stereo not drawn) | 81% (active)
O=C1OC(c2ccc(O)cc2)=C(c2ccccc2)C1c1ccccc1 (stereo not drawn) | 29% (inactive)
O=C(c1ccccc1)C(Br)CCCC(Br)C(=O)c1ccccc1 (stereo not drawn) | 51% (inactive)
CCC(c1ccc(O)cc1)C(O)(CC)c1ccc(O)cc1 (stereo not drawn) | -4% (inactive)
Cn1cnc2[nH]c(Cl)nc(=S)c21 | 0% (inactive)
O=C(NCCN1CCCC1)c1cn2c(ccc3sc4ccccc4c(=O)c32)n1 | 71% (active)
CC(C)(C)OC(=O)CNC(=O)C(Cc1ccccc1)NC(=O)C(N)CSC(c1ccccc1)(c1ccccc1)c1ccccc1 (stereo not drawn) (H-Cys(Trt)-Phe-Gly-OtBu; configuration not given here) | 53% (inactive)
C/C(=N/NC(N)=S)C(CN(C)C)C(C1=C(O)c2ccccc2OC1)c1ccccc1 (stereo not drawn) | 2% (inactive)
O=C(CC(=O)c1ccccc1)CC(=O)c1ccccc1Br | 93% (active)
O=C1OC2(c3ccccc31)c1cc(I)c(O)c(I)c1Oc1c2cc(I)c(O)c1I | 99% (active)
Nc1cc(Cl)c2c(c1)Cc1ccccc1-2 | 95% (active)
C1=Cc2ccccc2/C1=C/c1ccccc1 | 89% (active)
Cc1ccc(C2=CC(=O)/C(=C\C(=O)c3ccc(Cl)cc3)O2)cc1 | 28% (inactive)
CC1(c2ccc(S(=O)(=O)c3ccccc3)cc2)OC(=O)C=CC1=O (stereo not drawn) | 99% (active)
CCCc1cc(-c2ccc(O)c(CCC)c2)ccc1O | 99% (active)
CCOC(=O)N1c2ccc3ccccc3c2C=CC1C#N (stereo not drawn) | -5% (inactive)

Structure (SMILES) | growth inhibition
N#CNc1nc(N)c(-c2ccc(Cl)cc2)c(C(=O)Nc2ccc(Cl)c(Cl)c2)n1 | -2% (inactive)
O=c1c(Cl)c(Cl)oc(Cl)c1Cl | 99% (active)
O=c1nc(-c2ccccc2)cc(-c2ccccc2O)[nH]1 | 25% (inactive)
O=C(Cc1nc2ccccc2s1)C(=O)Nc1ccc(Cl)cc1 | 2% (inactive)
c1ccc(OCC2c3ccccc3Nc3ccccc32)cc1 | 98% (active)
CCN(C(=O)C(F)(F)F)c1ccc2c(c1)C(=O)c1ccccc1-2 | 12% (inactive)
Cc1cc2oc3c(ccc(=O)n3C)c(=O)c2c(C)c1Cl | 23% (inactive)
O=C(CC(O)(C(F)(F)F)C(F)(F)F)C(c1ccccc1)C(O)(C(F)(F)F)C(F)(F)F (stereo not drawn) | 79% (active)
O=S(=O)(Sc1ccccc1)C(c1ccccc1)c1ccccc1 | 71% (active)
COc1ccc2c3c(ccc2c1)NC(C(=O)O)CC3 (stereo not drawn) | 56% (inactive)
N#CSc1ccc2nc(NCO)sc2c1 | 97% (active)
CC(CN(C)C)C(=O)c1cn(C)c2ccccc12 (stereo not drawn) | 2% (inactive)
Cc1cc(Cl)nc2ccc(Cc3ccc4nc(Cl)cc(C)c4c3)cc12 | 5% (inactive)
COc1ccc2c(c1)CN([C@@H](C)[C@H]1CC[C@H]3[C@@H]4CC[C@H]5C[C@@H](O)CC[C@]5(C)[C@H]4CC[C@]13C)CO2 | 99% (active)
FC(F)(F)c1nc(Cl)nc2nc[nH]c12 | -2% (inactive)
CC(C)C1COC(c2ccc3ccccc3c2-c2c(O[Si](C)(C)C(C)(C)C)ccc3ccccc23)=N1 (stereo not drawn) | 14% (inactive)
COc1cc2c(c(C3C(=O)N(C)c4ccc(Br)cc43)c1OC)OCO2 (stereo not drawn) | 4% (inactive)
c1ccc2c3[nH]c(c2c1)=Nc1ccc(cc1)-c1nc2ccc(cc2o1)N=c1[nH]c(c2ccccc12)=Nc1ccc2nc(oc2c1)-c1ccc(cc1)N=3 | 93% (active)
c1ccc2nc3ccccc3nc2c1 | 36% (inactive)
